Rows were chosen to be rich in hits. Some 3.3% of all compounds tested hit in one or more screens of this group.
TLR9-MyD88 inh = inhibitors of human TLR9-MyD88 binding | CHO BLA complementation TLR9-MyD88, CCF4 FRET ratio | actives 0.21% (n = 340,000) | AID 504734 | inhibition, % at 4.98 µM | Q9NR96+Q99836;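 active means inhibition above the mean over all tested compounds plus 3 SD, cut at about 21% in these data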;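 further: 0% = DMSO only wells and 100% = clavulanate BLA inhibitor control wells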
rCAG binder = molecules binding r(CAG) RNA repeats | r(CAG) RNA repeat, TO-PRO-1 dye displacement fluorescence | inhibition, % at 3 µM | actives 1.3% (n = 370,000) | AID 651821;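 active means inhibition above the plate cutoff, the mean of all test compounds on that plate plus 3 SD, cut at about 35% in these data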;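 further: 0% = DMSO alone and 100% = 100 µM mitoxantrone as full dye displacement; higher means more dye released from RNA so lower well fluorescence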
PRMT1 inh = PRMT1 (human) inhibition, primary screen; Q99873; actives 1.3% (n = 370,000); recombinant PRMT1, activity-based probe fluorescence polarization; AID 652257; inhibition, % at 2.79 µM;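 active means inhibition above about 21% made by adding two undisclosed values, limit read from the data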
TLR4 MyD88 comp = blocks binding of human TLR4 to MyD88. actives 0.18% (n = 200,000). HeLa CL3-4 TLR4/MyD88 BLA complementation, FRET ratio. inhibition, % at 8.4 µM; in the data active means inhibition above about 25%;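 further: 0% = vehicle and 100% = reference inhibitor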
NOD2-RIPK2 inh = NOD2-RIPK2 protein interaction inhibition | inhibition, % at 4.98 µM | AID 624267 | actives 0.38% (n = 360,000) | O43353 | CHO BLA complementation NOD2-RIPK2, CCF4 ratio; in the data active means inhibition above about 21%;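 further: 0% = vehicle only and 100% = reference blocker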
ABHD5 PLIN5 PPI = ABHD5-PLIN5 protein interaction inhibition | actives 0.78% (n = 360,000) | AID 602281 | Q00G26+Q8WTS1 | inhibition, % at 4 µM | Split G. princeps luciferase complementation, luminescence, 4 h;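 active means inhibition above the mean inhibition across every tested compound plus 3 SD, cut at about 22% in these data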;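 further: 0% = DMSO only wells and the 100% control is not disclosed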
rCAG binder conf = r(CAG) RNA repeat binding, confirmation; shares compounds with rCAG binder; TO-PRO-1 dye displacement fluorescence; inhibition, % at 3 µM; actives 70% (n = 4,300); AID 652065;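 active means inhibition above a per-plate cutoff, the mean inhibition of sample wells plus 3 SD, cut at about 35% in these data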;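 further: loss of TO-PRO-1 fluorescence as compound displaces dye from 1x1 AA loop RNA; 0% = DMSO only wells and 100% = 100 µM mitoxantrone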
dCAG dye counter = disrupts DNA CAG TO-PRO-1 complex, flagging rCAG hits; d(CAG) DNA oligo TO-PRO-1 dye displacement, fluorescence; inhibition, % at 3 µM; actives 94% (n = 4,300); shares compounds with rCAG binder;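 active means inhibition above its plate's cutoff, the mean test-well inhibition plus 3 SD, cut at about 4.8% in these data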;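 further: 0% = DNA dye mix with DMSO and 100% = 100 µM mitoxantrone; hits displace the dye from DNA and so lower well fluorescence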
dCAG dye DR = counter-screen for rCAG binders: inhibitors of DNA CAG TO-PRO-1 complex | shares compounds with rCAG binder | IC50, µM | AID 686960 | DNA CAG/GTC duplex TO-PRO-1 dye displacement fluorescence | actives 20% (n = 250); in the data active means IC50 below about 10 µM
Active calls of the source: *; . = not tested or not shown.

SMILES	TLR9-MyD88 inh	rCAG binder	PRMT1 inh	TLR4 MyD88 comp	NOD2-RIPK2 inh	ABHD5 PLIN5 PPI	rCAG binder conf	dCAG dye counter	others
CCN(CC)S(=O)(=O)c1ccc(N2CCOCC2)c(NC(=O)c2ccccc2)c1	-21	-2	1	-3	-5	3	.	.
O=C(O)/C(=C\c1ccccc1OC(F)F)c1ccc(-c2ccccc2)cc1	4	48*	5	.	-2	-6	42*	13*
CCOC(=O)/C=C/[C@H]1CCc2cccc(Cl)c2O1	-7	-6	-1	.	-1	-10	.	.
CC1=C(C)CC(C(=O)Nc2nc(-c3ccc(C)cc3C)c(C)s2)C(C(=O)O)C1 (centres undefined)	4	54*	-3	-1	-5	-4	56*	23*	dCAG dye DR=>30
Nc1nc(CCl)nc(N(c2ccccc2)c2ccccc2)n1	.	-3	-1	.	1	-3	.	.
COC(=O)c1ccc(S(=O)(=O)N2CCC(NC(=O)Cc3ccccc3)CC2)cc1	.	2	-4	.	.	.	.	.
O=C(c1ccc(NC(=O)C(c2ccccc2)c2ccccc2)cc1)c1ccc(C(=O)O)c(C(=O)O)c1	0	42*	4	.	-8	-5	18	3
CN(C)S(=O)(=O)c1ccc(C(=O)Nc2nnc(-c3ccco3)o2)cc1	-5	4	0	8	7	1	.	.
Cc1cc(Br)cn2c(Cc3cccc(F)c3)c(C3CCCCC3)nc12	.	3	-4	.	0	-15	.	.
C=CCN1C(=O)c2cccc3c(Br)ccc(c23)C1=O	-1	6	-2	10	0	-4	.	.
CCOC(=O)c1ccc(NC(=O)c2nc(SC)ncc2Cl)cc1	5	0	1	.	6	-2	.	.
Cc1ccc(OCc2nnc(SCC(=O)Nc3ccc(S(=O)(=O)Nc4cc(C)nc(C)n4)cc3)n2Cc2ccco2)cc1	.	38*	2	.	.	.	47*	13*
Cc1nc(SC(C)C(=O)Nc2cccc(C(F)(F)F)c2)c2c(C)c(C(=O)O)sc2n1 (centres undefined)	2	37*	-1	.	-4	-2	60*	21*
CC(C)c1ccc(/C=N/Nc2ccc(C(=O)O)cc2)cc1	5	18	12	-16	9	-1	.	.
COc1cccc(-c2nnc(Nc3nc4c(F)cccc4s3)o2)c1	2	73*	-1	-5	-7	12	67*	23*
COc1cc2cc(CCCOC(=O)CCCC(=O)O)oc(=O)c2cc1OC	-7	-2	2	.	11	-6	.	.
CCC(=O)NC(=S)Nc1ccc(-c2nc3ccc(C)cc3s2)cc1	-3	-1	3	-3	0	-1	.	.
Cc1cc(SCC(=O)c2ccc(O)c(O)c2)n2nc(C)c(-c3ccccc3)c2n1	-3	50*	3	.	-11	4	67*	33*
CCN(C(=O)Cn1cnc2c1c(=O)n(C)c(=O)n2C)C1CCCCC1	0	-1	-4	.	-4	3	.	.
Cc1ccc2[nH]c(C)c(/C=N/Nc3nc4ccccc4s3)c2c1	6	65*	3	-13	4	1	47*	26*
O=C(CN1C(=O)/C(=C2/SC(=S)N(CCS(=O)(=O)O)C2=O)c2ccccc21)Nc1cccc(Br)c1	2	73*	6	.	-4	-10	80*	49*
CCCCC(=O)NC(=S)Nc1c(C)cc(Br)cc1C	-3	0	3	-15	-2	-17	.	.
COc1ccc(NC(=O)C(C)Sc2ccccc2)cc1 (centres undefined)	2	0	-1	-1	1	-2	.	.
CCOc1cc(/C=C(\CC(=O)O)c2nc3ccccc3s2)ccc1OCC(=O)Nc1cccc(C(F)(F)F)c1	0	67*	5	.	2	-2	53*	18*
CCN(Cc1ccccc1)S(=O)(=O)c1c(N)n(C)c(=O)n(C)c1=O	-3	52*	4	.	2	1	3	0
SMILES	TLR9-MyD88 inh	rCAG binder	PRMT1 inh	TLR4 MyD88 comp	NOD2-RIPK2 inh	ABHD5 PLIN5 PPI	rCAG binder conf	dCAG dye counter	others
N#CC1=C(N)Oc2cc(N)ccc2C1c1cccnc1 (centres undefined)	-2	3	3	-1	7	-2	.	.
N#C/C(=N\Nc1ccc(S(=O)(=O)N2CCOCC2)cc1)C(N)=S	-2	10	12	.	6	5	.	.
CCC(NC(=O)Cn1c(-c2ccccc2)cc(C(C)=O)c1C)c1ccccc1 (centres undefined)	.	3	0	.	.	.	.	.
O=C(Nc1cccc(Cl)c1)Nc1nc(-c2ccccc2)cs1	3	50*	0	6	-8	1	21	20*
CCOC(=O)C1=CC[C@@H](c2ccccc2)N(S(=O)(=O)c2ccc(C)cc2)[C@H]1c1ccc(C#N)cc1	.	8	-5	.	7	2	.	.
O=C(Nc1ccc(S(=O)(=O)Nc2cnc3ccccc3n2)cc1)c1cc(F)c(F)cc1Cl	-2	40*	4	.	0	2	28	4
COc1cccc([C@@H]2CC=C(C(=O)O)[C@H](c3ccc(C)cc3)N2S(=O)(=O)c2ccc(C)cc2)c1	-11	30	2	.	-6	-11	.	.
Cc1csc(NC(=O)CSCC(=O)O)c1-c1nc2ccccc2s1	2	44*	2	.	-4	-2	57*	19*
O=C(CSc1nnc(-c2ccc(Cl)cc2)n1Cc1ccco1)Nc1ccc(S(=O)(=O)Nc2nccs2)cc1	.	77*	19	.	.	.	69*	32*
CCOC(=O)c1ccc(N=C2SC(C(=O)Nc3ccc(C(=O)O)cc3)CC(=O)N2Cc2cccs2)cc1 (centres undefined)	3	14	-4	-1	1	-3	.	.
CCOc1ccc(C2C3=C(Nc4nc(N)[nH]c(=O)c42)c2ccccc2C3=O)cc1 (centres undefined)	14	66*	2	-6	6	18	53*	35*
O=C1NCCCN1C1OC(CO)C(O)C1O (centres undefined)	-21	3	0	.	-1	0	.	.
COc1ccccc1N(C)S(=O)(=O)c1ccc(C)c(C(=O)NCc2ccccn2)c1	-12	3	-3	.	-1	-4	.	.
O=C(O)/C(=C\c1ccc(F)cc1)c1ccc(-c2ccccc2)cc1	5	38*	1	.	-4	5	40*	9.7*

Source: PubChem BioAssay
